The source of these data is PubChem BioAssay (Tox21).

Molecules are shown by their SMILES. Several values for one entry are separate records, joined by “and”; a condition that tells them apart may be missing. Equal entries are not always repeated. Records with an inconclusive call do not appear. More than one record can exist for a structure, and the calls need not agree. Activity calls are given as the source filed them. The call rests on the fitted dose curve; in most records, active means well fitted cell-killing curve with a large enough effect in the repeat runs; inconclusive means weak or mixed curves, or effect the other way; inactive means no such curve, though single readings can be large or run the other way.
On the % scale 0 is the no-effect control and ±100 the full control effect; potency means the concentration at half of the fitted maximal effect.

A short description of the test: qHTS assay for identifying genotoxic compounds that show differential cytotoxicity against isogenic chicken DT40 cell lines with known DNA damage response pathways - wild type cell line (AID 743012). Further: nearly all actives have a fitted effect of over 60% in size. The conditions noted are these: DT40 wild type chicken cells viability, CellTiter-Glo, 40 h; series mostly up to 68.4 µM; activity change, negative = cytotoxicity: at the top concentration. The source says: U.S. Tox21 Program National Center for Advancing Translational Sciences [NCATS] NIH Chemical Genomics Center [NCGC] U.S. Environmental Protection Agency [EPA] National Institutes of Environmental Health Sciences [NIEHS] National Toxicology Program [NTP] U.S. Food and Drug Administration [FDA] Tox21 Assay Overview: DNA repair pathways play a critical role in cellular homeostasis by repairing DNA damage induced by endogenous processes and xenobiotics. Isogenic chicken DT40 cell lines deficient in different DNA repair pathways can be used to identify genotoxic compounds and aid in characterizing the nature of the DNA damage induced. Two DNA repair-deficient cell lines with disrupted genes, Rad54/Ku70 or Rev3, were used to screen the Tox21 10K compound library. Possible genotoxicity was based on the presence of a significant increase in cytotoxicity in one or more of the DNA repair-deficient cell lines compared to that observed in the parental DNA repair-proficient cell line. CellTiter Glo viability assay (Promega, Madison, WI) was used to measure cell viability in these cells after compound treatment. This assay includes the data from the wild type cell line.
Tox21 Assay Protocol Summary: 300 DT40 wild type cells in 5 uL/well were dispensed into white, solid-bottom 1536-well plates using a Multidrop Combi (ThermoFisher Scientific, Waltham, MA) dispenser. After the assay plates were incubated at 37 C/5% CO2 for approximately 0.5 hour, 23 nL of compounds dissolved in DMSO, positive controls or DMSO only was transferred into the assay plate by a pintool work station (Kalypsys, San Diego, CA). The assay plates were incubated at 37 C/5% CO2 for 40 hours. After 5 uL per well of CellTiter-Glo reagent was added into each well of the assay plates, the plates were incubated for 30 min at room temperature and the luminescence intensity of the plates was measured using a ViewLux (PerkinElmer, Shelton, CT) plate reader.
For `CN(C)S(=O)(=O)N(SC(F)(Cl)Cl)c1ccccc1`, the Potency was 0.109 µM (active).

Consider `NNC(=O)c1ccccc1`, for which the “activity change, negative = cytotoxicity” value is -14.7% [at 95 µM] (inactive). Regarding `CCCCCCCCCCCCCCCC[N+](C)(C)C`, the Potency was 473 nM (active) and 934 nM (active) and 969 nM (active). In the case of `[Cl][Sb]([Cl])[Cl]`, the “activity change, negative = cytotoxicity” value was -7.79% (inactive). As for `COC12CC[C@@]3(C[C@@H]1C(C)(O)C(C)(C)C)[C@H]1Cc4ccc(O)c5c4[C@@]3(CCN1CC1CC1)[C@H]2O5` (stereo not given in full), the Potency was 54.1 µM (active). For `[Cd+2].[Cl-].[Cl-]`, the Potency is 19.5 µM (active) and 24.3 µM (active). Consider `CC(=O)O[C@H]1CC[C@@]2(C)C(=CC[C@@H]3[C@@H]2CC[C@]2(C)C(=O)CC[C@@H]32)C1`, for which the “activity change, negative = cytotoxicity” value was 14.9% (inactive). `O=C/C(Cl)=C(/Cl)C(=O)O`: the Potency is 17.2 µM (active).

With `CC(=O)[O-].CC(=O)[O-].O.O.[Cd+2]`, the Potency is 67.6 µM (active).

On to `O=[N+]([O-])c1cc(C(F)(F)F)c(Cl)c([N+](=O)[O-])c1Cl`, for which the Potency was 0.386 µM (active). The same measure, in the same setting: the same measure for `CC(Cc1ccc(C(C)(C)C)cc1)CN1C[C@@H](C)O[C@@H](C)C1` (stereo not given in full): 9.69 µM (active); for `CC(C)OC(=S)S`: 24.3 µM (active). The same measure, in the same setting: next, `O=S(=O)(c1ccc(Cl)cc1)c1ccc(Cl)cc1`: 24.6 µM (active).

As to `Clc1ccc(CCC(Cn2ccnc2)Sc2c(Cl)cccc2Cl)cc1` (stereo not given), the Potency is 12.7 µM (active). Same read-out and setting: the same measure for `S=C(SSC(=S)N1CCCCC1)N1CCCCC1`: 0.531 µM (active); for `CC(C)[C@H](C(=O)OC(C#N)c1cccc(Oc2ccccc2)c1)c1ccc(OC(F)F)cc1` (stereo not given in full): 24.3 µM (active).

With `ClCc1ccc(Cl)cc1Cl`, the “activity change, negative = cytotoxicity” value was 27.1% (inactive).

Regarding `C[C@]12Cc3nonc3C[C@@H]1CC[C@@H]1[C@@H]2CC[C@@]2(C)[C@H]1CC[C@]2(C)O`, the Potency is 11.9 µM (active).

For the molecule `CN(C)C(=S)S`, the Potency is 1.36 µM (active) and 1.37 µM (active). The same measure, in the same setting: the same measure for `CC1CCC(C(C)C)C(OC(=O)c2ccccc2N)C1` (stereo not given): 23.7 µM (active) and inactive. Regarding `COC(=O)N(C(=O)N1CO[C@@]2(C(=O)OC)Cc3cc(Cl)ccc3C2=N1)c1ccc(OC(F)(F)F)cc1`, the Potency is 6.63 µM (active). On the same count and under the same terms, next, `CCCN(CCC)CCc1c[nH]c2ccccc12`: 53.8 µM (active); `C[C@@H]1O[C@@H](O[C@@H]2C=C3CC[C@@H]4[C@H](CC[C@]5(C)[C@@H](c6ccc(=O)oc6)CC[C@]45O)[C@@]3(C)CC2)[C@H](O)[C@H](O)[C@H]1O`: 0.127 µM (active); `CSCCCN=C=S`: 48.6 µM (active). Still for that read-out and setting: the same measure for `ClC1=C(Cl)C2(Cl)C3C(Cl)C(Cl)CC3C1(Cl)C2(Cl)Cl` (stereo not given): “inactive and 21.7 µM (active)”. As for `Cc1cc(C)cc(OP(=O)(Oc2cc(C)cc(C)c2)Oc2cc(C)cc(C)c2)c1`, the “activity change, negative = cytotoxicity” value was 21.1% [at 95 µM] (inactive). In the case of `CCOCn1c(-c2ccc(Cl)cc2)c(C#N)c(Br)c1C(F)(F)F`, the Potency was 1.93 µM (active). Same read-out and setting: the same measure for `N#CSCSC#N`: 5.57 µM (active) and 1.21 µM (active).

Regarding `CC(C)OS(C)(=O)=O`, the “activity change, negative = cytotoxicity” value was -1.79% [at 95 µM] (inactive).

As for `Cc1cc(C(C)(C)c2cc(C)c(O)c(C)c2)cc(C)c1O`, the Potency was 52.7 µM (active). Regarding `Clc1ccc(C(c2ccc(Cl)cc2)C(Cl)(Cl)Cl)cc1`, the Potency is 18.8 µM (active) and 24.3 µM (active). With `CC(C)CC(C)(c1ccc(O)cc1)c1ccc(O)cc1`, the “activity change, negative = cytotoxicity” value was 0.576% (inactive). As for `Clc1ccc(COC(Cn2ccnc2)c2ccc(Cl)cc2Cl)cc1` (stereo not given), the Potency is 7.5 µM (active) and 20.2 µM (active) and 15.3 µM (active). For `ClC(Cl)=C(Cl)Cl`, the “activity change, negative = cytotoxicity” value was 7.83% (inactive). For `Clc1ccc(CSC(Cn2ccnc2)c2ccc(Cl)cc2Cl)cc1` (stereo not given), the Potency was 10.1 µM (active). Same read-out and setting: the same measure for `O=[N+]([O-])c1cc([N+](=O)[O-])c2ccccc2c1`: 6.11 µM (active); for `CC(C)(C)c1ccc(CSc2cnn(C(C)(C)C)c(=O)c2Cl)cc1`: 0.0097 µM (active). As to `CC(=O)c1cc(C(C)(C)C)cc2c1CCC2(C)C`, the “activity change, negative = cytotoxicity” value is 9.93% (inactive).

Consider `[Hg+2].[I-].[I-]`, for which the Potency was 1.37 µM (active). Same read-out and setting: next, `CC(C)C1CCC(Cc2ccc(Cl)cc2)C1(O)Cn1cncn1` (stereo not given): 19.1 µM (active).
